Screens: PubChem, several laboratories
Many of the other results were omitted from the sample, so hits are more common in it than they were.
BoNT-A LC inh2 = inhibitors of Botulinum neurotoxin A light chain protease | inhibition, % at 10 µM | AID 588499 | multiplex microsphere protease substrate cleavage, flow cytometry | actives 0.17% (n = 360,000); further: plate controls were buffer without enzyme for full effect and enzyme alone for no effect
BoNT F protease = inhibitors of Botulinum neurotoxin F light chain protease; actives 0.22% (n = 360,000); Multiplex microsphere protease cleavage assay, flow cytometry; AID 588497; inhibition, % at 10 µM; in the data active means inhibition above about 35%, passing the limit was not always enough; inconclusive means no clear call, values can overlap the other calls; further: plate controls were buffer without enzyme for full effect and enzyme alone for no effect
Autofluor counter = counter-screen for toxin protease inhibitors: compound fluorescence | actives 3.1% (n = 360,000) | compound autofluorescence counterscreen, microsphere flow cytometry; stronger effect = higher value | fluorescence intensity (test concentration not listed) | AID 624483; in the data active means fluorescence intensity above about 16000; inconclusive means no clear call, values can overlap the other calls
Anthrax LF inh2 = blocks Bacillus anthracis lethal factor protease; actives 0.12% (n = 360,000); multiplex microsphere protease cleavage assay, LF; inhibition, % at 10 µM; AID 588501; further: plate controls were buffer without enzyme for full effect and enzyme alone for no effect
TcdB inh = blocks C. difficile toxin B glycohydrolase activity. P18177. TcdB glycohydrolase enzymatic assay, plate reader. inhibition, % at 9.99 µM. actives 0.24% (n = 350,000). AID 652162; in the data active means inhibition above about 10%
BoNT-A LC CP1 = BoNT/A light chain protease inhibition; shares compounds with BoNT F protease; multiplex microsphere protease assay, flow cytometry; inhibition, % at 10 µM; actives 3% (n = 720); AID 602139; in the data active means inhibition above about 32%
BoNT-F LC CP1 = BoNT/F light chain protease inhibition. shares compounds with BoNT F protease. multiplex microsphere protease cleavage assay, flow cytometry. inhibition, % at 10 µM. 720 tested, under 10 active; call rule not given here
Anthrax LF CP1 = Bacillus anthracis lethal factor protease inhibition | multiplex microsphere protease cleavage assay, LF | inhibition, % at 10 µM | 720 tested, under 10 active | shares compounds with BoNT F protease; call rule not given here
The depositor's hits bear a star; u = inconclusive; x = not tested or not shown. Unless noted, no stated cut-off is given here; in the data, active means inhibition above about 30%; inconclusive means no clear call, values can overlap the other calls; inactive means below that.

SMILES | BoNT-A LC inh2 | BoNT F protease | Autofluor counter | Anthrax LF inh2 | TcdB inh | BoNT-A LC CP1 | BoNT-F LC CP1 | Anthrax LF CP1
CCn1c2ccccc2c2nc3cc(OC)c(OC)cc3nc21 | 50* | 32 | 5340 | 23 | x | 23 | 4 | 9
O=C(c1ccc(Br)c([N+](=O)[O-])c1)N1CCN(Cc2ccccc2)CC1 | 2 | -1 | 3802 | 0 | -1 | x | x | x
COc1ccc(C2CC(c3cccs3)=NN2c2nc(-c3ccccc3)cs2)cc1OC (stereo unspecified) | 19 | 2 | 4635 | 16 | 1 | 8 | -2 | 9
CC1CCN(C(=O)CSc2nc3ccccc3c(=O)n2Cc2ccc3c(c2)OCO3)CC1 | 2 | 2 | 15459 | -2 | x | x | x | x
Cc1ccc(S(=O)(=O)N2CCCN(c3nc4cc(C)ccc4cc3C#N)CC2)cc1 | 40* | 32 | 13376 | 16 | x | 12 | -3 | 2
Cc1cc(=O)oc2c(CN3CCCC3)c(O)c(Cl)cc12 | -3 | 10 | 3914 | 30* | -7 | 1 | -5 | 1
CC=Cc1ccc2n(c1=O)C[C@@H]1[C@@H](CO)[C@H](C(=O)N3CCCCC3)N(Cc3ccccc3OC)[C@H]21 (mixture of isomers) | x | x | x | x | -3 | x | x | x
COc1cc(OC)cc(C(=O)NCc2ccc3[nH]c(C)cc3c2)c1 | 48* | -60 | 2898 | -22 | 4 | -1 | -6 | -3
COc1cccc(C(=O)NCc2ccc3[nH]c(C)cc3c2)c1 | 52* | -108 | 2008 | -84 | 0 | 0 | -7 | 0
c1ccc(Cn2c(CN3CCCC3)nc3ccccc32)cc1 | 3 | 34 | 6747 | -2 | x | -1 | 0 | 2
COCCNc1nnc(SCC(=O)c2c[nH]c3ccccc23)s1 | 52* | -19 | 5036 | 17 | x | 10 | -14 | 13
Cc1ccc2nc(SCC(=O)c3c[nH]c4ccccc34)[nH]c2c1 | 58* | -17 | 5287 | 14 | 0 | 20 | -19 | 17
COCCCNCCCCOc1ccc(Br)cc1C | 5 | 36* | 2506 | -1 | x | 5 | -10 | -2
C=CCn1c(CNC(=O)c2ccco2)nnc1SCC(=O)c1ccccc1 | 0 | 0 | 4760 | 2 | 0 | x | x | x
CO[C@H]1CN(C)C(=O)c2ccc(NS(C)(=O)=O)cc2OC[C@H](C)N(C(=O)CC2CC2)C[C@H]1C | x | x | x | x | 0 | x | x | x
Cc1ccccc1Cn1cc(NC(=O)c2cc3nc(-c4ccco4)cc(C(F)(F)F)n3n2)cn1 | 0 | 12 | 2908 | -2 | x | 1 | 0 | -3
Cc1c(C)c2ccc(O[C@@H]3O[C@H](CO)[C@H](O)[C@H](O)[C@H]3O)c(C)c2oc1=O | 0 | 12 | 3203 | -12 | 2 | x | x | x
COc1ccc(-c2c(C)nn3c(N)c(-c4ccccc4)cnc23)cc1OC | -6 | 40* | 4470 | -2 | 2 | 0 | -4 | -3
CC(=O)c1c(C)nc(-c2ccc(Cl)cc2)nc1N | 5 | 50* | 2357 | 1 | 1 | 5 | 24 | 5
COc1ccc(C(=O)CSc2nnc(CN3CCCC3)n2-c2ccc(F)cc2)c(OC)c1 | 4 | 39* | 2755 | -2 | 0 | -1 | -5 | 0
N#C[C@@H]1[C@H](c2ccccc2C2=CCCC2)[C@H](CO)N1C(=O)Cc1ccncc1 | x | x | x | x | -1 | x | x | x
O=C(Nc1nc(-c2ccccc2)c(-c2ccccc2)s1)c1ccc(S(=O)(=O)N2CCCC2)cc1 | 3 | 1 | 15385 | -4 | x | -1 | -2 | 0
COc1ccc(-c2cnc3c(c2)C(=O)N([C@@H](C)CO)C[C@H](C)[C@@H](CN(C)C(=O)CN(C)C)O3)cc1 | x | x | x | x | 0 | x | x | x
CCCNC(=O)C[C@@H]1CC[C@@H]2[C@H](COc3ccc(NC(=O)c4cccc(OC)c4)cc3C(=O)N2C)O1 | x | x | x | x | -2 | x | x | x
CNC(=S)N1N=C(c2cccs2)CC1c1ccc(F)cc1 (stereo unspecified) | 0 | 50* | 3676 | 6 | 4 | 1 | -3 | -2
SMILES | BoNT-A LC inh2 | BoNT F protease | Autofluor counter | Anthrax LF inh2 | TcdB inh | BoNT-A LC CP1 | BoNT-F LC CP1 | Anthrax LF CP1
Cc1ccc(-c2noc(CCCN3C(=O)c4ccccc4C3=O)n2)cc1 | 2 | -6 | u | -4 | x | x | x | x
CC1CC(=O)c2cnc(Nc3cccc(C(F)(F)F)c3)nc2C1 (stereo unspecified) | 0 | -7 | 2888 | -1 | x | x | x | x
Nc1nc2ccccc2n1CCOc1ccc(F)cc1 | -4 | 42* | 4168 | -1 | 4 | -1 | -2 | 3
CO[C@H]1CN(C)C(=O)c2cc(NC(=O)NC(C)C)ccc2OC[C@@H](C)N(Cc2ccc(-c3ccccn3)cc2)C[C@@H]1C | x | x | x | x | 0 | x | x | x
CCN1CCN(C(=O)CCNC(=O)Cn2cnc3ccccc3c2=O)CC1 | -1 | 6 | 2970 | 6 | 0 | x | x | x
O=C(c1ccccc1)c1sc(N2CCCCCC2)nc1-c1ccccc1 | 54* | 33 | 1944 | 34* | x | 10 | -3 | 2
